Reference: publication PMC5540273 (PLoS ONE, 2017)

Tests used:
Conditions in all cases: concentration: 1 μM, replicates: in singlicate; n = 1
NEK7 = test system: NEK7
NEK9 = test system: NEK9
NIK = test system: T1, NIK
T1 construct: gene MAP3K14

NIM1 = test system: T2, NIM1
T2 construct: gene MGC42105

NLK = test system: NLK
OSR1 = test system: T3, OSR1
T3 construct: gene OXSR1

PAK1 = test system: PAK1
PAK2 = test system: PAK2
PAK3 = test system: PAK3
PAK4 = test system: PAK4
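Further: KINOMEscan kinase panel screen.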

| Compound | %Inh (NEK7) [%] | %Inh (NEK9) [%] | %Inh (NIK) [%] | %Inh (NIM1) [%] | %Inh (NLK) [%] | %Inh (OSR1) [%] | %Inh (PAK1) [%] | %Inh (PAK2) [%] | %Inh (PAK3) [%] | %Inh (PAK4) [%] |
| --- | --- | --- | --- | --- | --- | --- | --- | --- | --- | --- |
| Cc1cc(N2Cc3ccccc3C2)nc(Nc2ccc(S(=O)(=O)N3CCOCC3)cc2)n1.Cl [GSK1669917] | 0 | 0 | 0 | 6 | 7 | 0 | 8 | 3 | 0 | 0 |
| Cc1cc(-c2ccc3c(c2)CC[C@@H](N[C@@H](C)c2ccccc2)C3)cnc1N.Cl [GW412617] | 9 | 0 | 77 | 22 | 0 | 8 | 0 | 16 | 0 | 36 |
| Cc1ccc(-c2cc(-c3c[nH]nc3-c3ccccn3)ccn2)cc1 [GW684088] | 0 | 0 | 47 | 17 | 22 | 5 | 14 | 18 | 0 | 19 |
| C[C@@H]1CCCCN1c1cc(-c2ccc3c(N)n[nH]c3c2)nc(N)n1 [GSK2258759] | 0 | 0 | 7 | 0 | 23 | 0 | 6 | 0 | 0 | 0 |
| COc1cccc(NC(=O)NC2CCN(c3ccnc(Nc4ccc(F)cc4)n3)C2)c1 (centres unmarked) [GSK1379721] | 16 | 35 | 2 | 14 | 0 | 4 | 0 | 0 | 0 | 0 |
| Cc1csc(-c2nc(Nc3ccncc3)c3ccccc3n2)n1 [GW869640] | 0 | 16 | 32 | 40 | 64 | 17 | 12 | 56 | 28 | 9 |
| O=C(O)COc1ncnc2cc(-c3ccc4[nH]ncc4c3)sc12 | 5 | 0 | 0 | 26 | 0 | 34 | 5 | 3 | 3 | 0 |
| COc1cc2nccc(Nc3ccc(NC(=O)c4ccc(C)cc4)c(O)c3)c2cc1OC.Cl [GW440132] | 0 | 14 | 15 | 7 | 0 | 17 | 0 | 0 | 22 | 0 |
| Cc1ccc(NC(=O)Nc2cc(C(C)(C)C)nn2-c2ccccc2)cc1 [GSK1014915] | 6 | 0 | 35 | 3 | 14 | 0 | 0 | 2 | 76 | 0 |
| Cc1nnc(-c2ccc3occ(-c4ccc(S(C)=O)cc4)c3c2)[nH]1 (centres unmarked) | 22 | 25 | 0 | 0 | 17 | 6 | 28 | 36 | 17 | 8 |
| Cc1ccc(NC(=O)Nc2cccc(Cl)c2)cc1-c1ccc(C(=O)Nc2ccncc2)cc1 [GSK1398468] | 0 | 0 | 2 | 11 | 38 | 12 | 19 | 0 | 0 | 0 |
| Cn1ccc2ncnc(Oc3ccc(Nc4nc5ccccc5[nH]4)cc3)c21 | 0 | 0 | 0 | 0 | 4 | 0 | 14 | 0 | 0 | 0 |
| CC1=C(C(=O)Nc2cc3cn[nH]c3cc2F)C(c2ccc(C(F)(F)F)cc2)CC(=O)N1 (centres unmarked) [GSK429286] | 0 | 0 | 27 | 12 | 13 | 18 | 0 | 4 | 45 | 0 |
| Cc1c(Cn2ccn3c(=O)cc(N4CCOCC4)nc23)cccc1C(F)(F)F [GSK2289044] | 4 | 20 | 0 | 7 | 27 | 8 | 16 | 8 | 13 | 0 |
| Cc1cccc(-c2cc(Nc3ccncc3)c3ccccc3n2)n1 [GSK223675] | 0 | 8 | 14 | 0 | 10 | 6 | 6 | 2 | 0 | 0 |
| CC(=O)Nc1nc2cnc(Nc3cc(NC(=O)c4cccc(CCC#N)c4)ccc3C)nc2s1 | 6 | 0 | 0 | 0 | 0 | 0 | 0 | 0 | 7 | 5 |
| COc1ccccc1-c1ccc2c(NC(=O)C3CC3)n[nH]c2n1 [SB-711239] | 6 | 5 | 0 | 19 | 15 | 64 | 5 | 0 | 7 | 12 |
